Measurements as given in the supplement of paper PMC6089552.
Several values for one entry are separate records, joined by “and”; a condition that tells them apart may be missing. Equal entries are not always repeated. The campaign covered roughly 3,200 compounds. About 300 (9.4%) showed activity. What follows is part of a selection rich in actives, with near analogues and random picks from the rest.

System: A673/TR/shEF
Assay: cell viability (LOESS-normalised, relative to median of negative controls) (log2 ratio); higher = more viable cells (less compound effect), active = hit call of the paper (over 3 MAD below the median)
Details: treatment time: 72 h
In short: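 Doxycycline, present or absent from 24 h before compounds, was used to induce EWS-FLI1 shRNA knockdown in A673/TR/shEF Ewing sarcoma cells at 1,500 per well in 384-well plates. Cells then received library compounds at two or more concentrations, or DMSO controls, for three days. Viability was measured by CellTiter-Glo luminescence on an Envision reader, and per-plate LOESS correction, division by the negative-control median and log2 transformation followed.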

[1] = 0.103 µM, library screen: screen3, EWS-FLI1 expression: high (no doxycycline)
[2] = 0.103 µM, library screen: screen3, EWS-FLI1 expression: low (doxycycline-induced shRNA knockdown)
[3] = 0.25 µM, library screen: screen1, EWS-FLI1 expression: high (no doxycycline)
[4] = 0.25 µM, library screen: screen1, EWS-FLI1 expression: low (doxycycline-induced shRNA knockdown)
[5] = 0.308 µM, library screen: screen3, EWS-FLI1 expression: high (no doxycycline)
[6] = 0.308 µM, library screen: screen3, EWS-FLI1 expression: low (doxycycline-induced shRNA knockdown)
[7] = 0.926 µM, library screen: screen3, EWS-FLI1 expression: high (no doxycycline)
[8] = 0.926 µM, library screen: screen3, EWS-FLI1 expression: low (doxycycline-induced shRNA knockdown)
[9] = 2.5 µM, library screen: screen1, EWS-FLI1 expression: high (no doxycycline)
[10] = 2.5 µM, library screen: screen1, EWS-FLI1 expression: low (doxycycline-induced shRNA knockdown)
[11] = 2.8 µM, library screen: screen3, EWS-FLI1 expression: high (no doxycycline)
[12] = 2.8 µM, library screen: screen3, EWS-FLI1 expression: low (doxycycline-induced shRNA knockdown)
[13] = 8.3 µM, library screen: screen3, EWS-FLI1 expression: high (no doxycycline)
[14] = 8.3 µM, library screen: screen3, EWS-FLI1 expression: low (doxycycline-induced shRNA knockdown)
[15] = 25 µM, library screen: screen3, EWS-FLI1 expression: high (no doxycycline)
[16] = 25 µM, library screen: screen3, EWS-FLI1 expression: low (doxycycline-induced shRNA knockdown)
[17] = 0.25 µM, library screen: screen2, EWS-FLI1 expression: high (no doxycycline)
[18] = 0.25 µM, library screen: screen2, EWS-FLI1 expression: low (doxycycline-induced shRNA knockdown)
[19] = 2.5 µM, library screen: screen2, EWS-FLI1 expression: high (no doxycycline)
[20] = 2.5 µM, library screen: screen2, EWS-FLI1 expression: low (doxycycline-induced shRNA knockdown)
[21] = 0.025 µM, library screen: screen2, EWS-FLI1 expression: high (no doxycycline)
[22] = 0.025 µM, library screen: screen2, EWS-FLI1 expression: low (doxycycline-induced shRNA knockdown)
[23] = 25 µM, library screen: screen2, EWS-FLI1 expression: high (no doxycycline)
[24] = 25 µM, library screen: screen2, EWS-FLI1 expression: low (doxycycline-induced shRNA knockdown)

Measured: cell viability (log2)

COc1cc([C@@H]2c3cc4c(cc3[C@@H](O[C@@H]3O[C@@H]5CO[C@@H](c6cccs6)O[C@H]5[C@H](O)[C@H]3O)[C@H]3COC(=O)[C@H]23)OCO4)cc(OC)c1O
inactive: [1] -0.0319 | [2] -0.00588 | [6] -0.0159
active: [3] -0.797 | [4] -0.349 | [5] -0.326 | [7] -0.931 | [8] -0.262 | [9] -1.74 | [10] -0.557 | [11] -1.32 | [12] -0.472 | [13] -2.12 | [14] -0.477 | [15] -3.07 | [16] -0.784

COc1cc([C@@H]2c3cc4c(cc3[C@@H](O[C@@H]3O[C@@H]5CO[C@@H](C)O[C@H]5[C@H](O)[C@H]3O)[C@H]3COC(=O)[C@H]23)OCO4)cc(OC)c1O
inactive: [1] 0.16 | [2] 0.0754 | [3] 0.0215 | [4] 0.0298 | [17] 0.197 | [18] 0.0698 | [5] 0.0781 | [6] 0.0446 | [7] 0.0107 | [8] 0.0985 | [10] 0.00733 | [20] 0.00714 | [12] -0.0251
active: [9] -0.176 | [19] -0.711 | [11] -0.212 | [13] -0.857 | [14] -0.166 | [15] -1.25 | [16] -0.367

CCCC(CC)CCOC(=O)COc1cc(Cl)c(Cl)cc1Cl (configuration not stated)
inactive: [3] 0.0358 | [4] 0.0314 | [9] 0.0377 | [10] 0.068

NCCCC(N)CC(=O)NCC1NC(=O)C(CO)NC(=O)C(N)CNC(=O)C(C2CCN=C(N)N2)NC(=O)/C(=C/NC(N)=O)NC1=O (configuration not stated)
inactive: [3] 0.0914 | [4] 0.117 | [9] 0.124 | [10] 0.0772

CC1=C(C(=O)OCCOc2ccccc2)C(c2coc3ccccc3c2=O)C2=C(CCCC2=O)N1 (configuration not stated)
inactive: [3] 0.0678 | [4] -0.0908 | [9] 0.0965 | [10] 0.143

COc1cc2nc(N3CCN(C(=O)C4=C[C@H]5C=C[C@@H]4CC5)CC3)nc(N)c2cc1OC
inactive: [17] 0.165 | [18] 0.0668 | [19] 0.132 | [20] 0.0728

NCCCCC(N)C(=O)NC(Cc1c[nH]c2ccccc12)C(=O)NC(CCCCN)C(=O)O (configuration not stated)
inactive: [3] 0.0147 | [4] 0.0512 | [9] 0.141 | [10] 0.0544

COC(=O)c1c(OC)cc2c(c1C)Oc1c(Cl)c(OC(C)=O)c(Cl)c(C)c1C(=O)O2
inactive: [3] 0.0846 | [4] 0.126 | [9] 0.0897 | [10] 0.152

COC(=O)C1=C(C)N=c2sc(=Cc3cccnc3)c(=O)n2C1c1ccccc1 (configuration not stated)
inactive: [3] 0.123 | [4] 0.0677 | [9] 0.0796 | [10] 0.107

Cn1c(=O)[nH]c2nc[nH]c2c1=O
inactive: [3] 0.0262 | [4] 0.135 | [9] 0.103 | [10] 0.0812

O=C(/C=C/c1ccc(-c2cccc(Cl)c2)o1)c1ccco1
inactive: [3] 0.127 | [4] 0.15 | [9] 0.147 | [10] 0.194

Nc1nc(=S)c2[nH]cnc2[nH]1
active: [9] -0.318 | [19] -0.33 | [13] -0.323 | [23] -0.96 | [24] -0.163 | [15] -0.834
inactive: [21] 0.0835 | [22] 0.0155 | [1] 0.132 | [2] 0.0451 | [3] 0.0575 | [4] 0.137 | [17] 0.0679 | [18] 0.0691 | [5] 0.156 | [6] 0.137 | [7] 0.118 | [8] 0.102 | [10] 0.0456 | [20] -0.0263 | [11] 0.0258 | [12] 0.111 | [14] 0.0181 | [16] 0.027

S=c1nc[nH]c2nc[nH]c12
active: [9] -0.186 | [23] -0.312 | [15] -0.314
inactive: [21] 0.182 | [22] 0.0993 | [1] 0.0192 | [2] 0.0459 | [3] -0.0045 | [4] -0.00406 | [17] 0.161 | [18] 0.00291 | [5] 0.144 | [6] 0.158 | [7] 0.0964 | [8] 0.0595 | [10] 0.0219 | [19] -0.00564 | [20] 0.0787 | [11] 0.036 | [12] 0.0694 | [13] -0.147 | [14] 0.036 | [24] 0.0432 | [16] 0.056

Cn1c(=O)c2[nH]cnc2n(C)c1=O
inactive: [1] 0.139 | [2] 0.0982 | [3] 0.0899 | [4] 0.0721 | [17] 0.105 and -0.0181 | [18] 0.0369 and 0.0406 | [5] 0.11 | [6] 0.14 | [7] 0.146 | [8] 0.0819 | [9] 0.127 | [10] 0.0623 | [19] 0.259 and 0.0738 | [20] 0.0969 and 0.00951 | [11] 0.155 | [12] 0.129 | [13] 0.11 | [14] 0.0762 | [15] 0.117 | [16] 0.0984

O=c1nc[nH]c2nc[nH]c12
inactive: [3] 0.00725 | [4] -0.0191 | [9] 0.152 | [10] 0.0891

COc1cc2ccc(=O)oc2c(OC)c1OC
inactive: [3] 0.24 | [4] 0.119 | [9] 0.156 | [10] 0.115

CC(C)/C(O)=C1/C(=O)O[C@@H](c2ccoc2)[C@]2(C)C(O)[C@@H](O)[C@@]34OC5(C)OC67CC(C)(C(O)[C@]6(O)[C@@H](O)[C@]3(O5)C12)[C@H](CC(=O)O)[C@]74C (some centres not stated)
inactive: [3] 0.0599 | [4] 0.0645 | [9] 0.0749 | [10] 0.047
